Screens: PubChem, National Center for Advancing Translational Sciences (NCATS)
CHX counter: Cycloheximide Counterscreen for Small Molecule Inhibitors of Shiga Toxin; cell reporter, cycloheximide protein synthesis inhibition counterscreen; AID 2314, 2010; 300,000 tested, 12% active; max response, %; in the data active = max response mostly above about 13%, no sharp cut-off; inactive = mostly below about 14%; note: read at 38.3 µM for the half of the compounds with a filed dose
Shiga toxin inh: A qHTS for Small Molecule Inhibitors of Shiga Toxin; Vero cells, Shiga toxin protein synthesis inhibition reporter; inhibition, % at 38.7 µM; 290,000 tested, 9.2% active; in the data active = inhibition mostly above about 28%, no sharp cut-off; inactive = mostly below about 43%
VACV mCherry inh: qHTS for Stage-Specific Inhibitors of Vaccinia Orthopoxvirus: mCherry Reporter Primary qHTS | Vaccinia virus mCherry reporter infection, fluorescence | Potency, µM (series often up to 36.5 µM), most hits filed as inhibitors | 310,000 tested, 0.63% active | AID 720579, 2013; calls by dose curve; tested in A549 cells; note: nearly all actives have a fitted effect of over 35% in size
Vaccinia Venus: qHTS for Stage-Specific Inhibitors of Vaccinia Orthopoxvirus: Venus Reporter Primary qHTS; Vaccinia virus Venus reporter expression, fluorescence; Potency, µM (highest dose often 36.5 µM), usual class: inhibitors; 330,000 tested, 0.46% active; calls by dose curve; tested in A549 cells; note: nearly all actives have a fitted effect of over 30% in size
Marburg entry inh: qHTS for inhibitors of binding or entry into cells for Marburg Virus; Marburg virus pseudotyped entry inhibition, cell reporter; Potency, µM (doses to about 37.8 µM), hits mostly inhibitors; 300,000 tested, 1.8% active; AID 540276, 2011; calls by dose curve; tested in HEK293 cells
LASV entry inh: qHTS for Inhibitors of binding or entry into cells for Lassa Virus | Lassa virus pseudotype entry inhibition, cell reporter | Potency, µM (top dose mostly 37.9 µM), most hits filed as inhibitors | 300,000 tested, 1.2% active | AID 540256, 2011; calls by dose curve; tested in HEK293 cells; note: nearly all actives have a fitted effect of over 50% in size
Each line names hits and unclear results; the compound was inactive in the other large screens. Many of the other results were omitted from the sample, so hits are more common in it than they were.

Cc1ccc(CNC(=O)Nc2cc(C(=O)NCc3cccc(F)c3)ccc2N2CCCC2)cc1	LASV entry inh inconclusive (no result: CHX counter, Shiga toxin inh, Marburg entry inh)
COc1ccc(-c2noc(CCC(=O)Nc3cc(OC)ccc3OC)n2)cc1	Marburg entry inh inconclusive (no result: VACV mCherry inh)
O=C(Nc1ccc2oc(-c3ccncc3)nc2c1)c1ccccc1F	Shiga toxin inh 63
Cc1cccc(N(CC(O)CON=C2c3ccccc3-c3ccccc32)S(C)(=O)=O)c1 (stereo unspecified)	VACV mCherry inh inconclusive, Vaccinia Venus inconclusive, Marburg entry inh 23µM
CCOc1ccccc1NC(=O)CN(CCc1ccccc1)S(=O)(=O)c1ccc(C)cc1	none (no result: CHX counter, Shiga toxin inh, Marburg entry inh)
Cc1ccc(N(C(=O)Cn2nnc3ccccc32)C(C(=O)NCc2ccco2)c2ccc(C)o2)cc1 (stereo unspecified)	Marburg entry inh inconclusive (no result: VACV mCherry inh)
O=C(c1ccc2c(c1)N(Cc1ccccc1)C(=O)c1ccccc1S2(=O)=O)N1CCc2ccccc21	Marburg entry inh inconclusive (no result: CHX counter, Shiga toxin inh)
Cc1cc(C(C)(C)C)c(O)c(C(C)(C)C)c1	none (no result: Marburg entry inh, LASV entry inh)
O=C(c1cc2ccccc2oc1=O)N(Cc1cccs1)Cc1ccccc1Cl	CHX counter 45, Shiga toxin inh 60, LASV entry inh inconclusive (no result: VACV mCherry inh, Vaccinia Venus)
CCOc1ccc(NC(=O)Nc2ccc3snnc3c2)cc1	none (no result: CHX counter, Shiga toxin inh)
COc1cc2nc(CCc3nc4cc(OC)c(OC)cc4[nH]3)[nH]c2cc1OC	none (no result: CHX counter, Shiga toxin inh, Marburg entry inh, LASV entry inh)
N/C(=N\OC(=O)c1ccncc1)c1cccc([N+](=O)[O-])c1	CHX counter 27, Marburg entry inh inconclusive, LASV entry inh inconclusive (no result: Shiga toxin inh)
CC1CCN(S(=O)(=O)c2cc(C(=O)N3CCN(c4ccccc4F)CC3)n(C)c2)CC1	none (no result: CHX counter, Shiga toxin inh, Marburg entry inh)
COc1ccccc1OCC(=O)N/N=C1\CCCCc2ccccc21	CHX counter 17, LASV entry inh inconclusive
O=S1(=O)CCN(Cc2csc(-c3cccs3)n2)CC1	CHX counter 31.5, Shiga toxin inh 68.5, LASV entry inh inconclusive
N#CCC(=O)N/N=C\c1ccc(OC/C=C/c2ccccc2)cc1	CHX counter 27.4, VACV mCherry inh inconclusive, LASV entry inh inconclusive
Cc1ccc(NC(NC(=O)c2cccnc2)C(Cl)(Cl)Cl)cc1 (stereo unspecified)	Marburg entry inh 16µM
CCCCn1nnc(NC(=O)c2ccco2)n1	CHX counter 26, Shiga toxin inh 13, Marburg entry inh inconclusive, LASV entry inh inconclusive (no result: VACV mCherry inh)
COC(=O)c1ccccc1NC(=O)C1CCCN(c2nnc(C)c3c(C)n(-c4ccccc4)nc23)C1 (stereo unspecified)	none (no result: CHX counter, Shiga toxin inh, Marburg entry inh)
Cc1ccc(-c2nc(N)sc2-c2ccc(C)cc2)cc1	Marburg entry inh inconclusive
O=c1[nH]c2ccccc2nc1/C=C/c1ccc(F)cc1	CHX counter 37, Shiga toxin inh 73, Marburg entry inh inconclusive, LASV entry inh inconclusive
CCOc1ccc(N=Nc2c(N)[nH][nH]c2=O)cc1	CHX counter 78, Shiga toxin inh 68, LASV entry inh inconclusive
Cc1cc(C)cc(SCc2noc(C(=O)NC(C)C)c2C(=O)NC(C)C)c1	none (no result: Marburg entry inh, LASV entry inh)
O=C(Nc1ccc(N2CCN(C(=O)c3cccs3)CC2)c(Cl)c1)c1cccnc1	Marburg entry inh inconclusive, LASV entry inh inconclusive
Cc1nc2sc(C#N)c(N)c2c2c1CCCC2	none (no result: VACV mCherry inh)
O=C(NCCc1ccncc1)Nc1ccccc1Cl	none
O=C(Nc1nnc(-c2ccco2)s1)C1CCCCC1	CHX counter 42, Shiga toxin inh 71, LASV entry inh inconclusive (no result: VACV mCherry inh)
O=C(NCc1ccco1)c1sc2cc(Cl)ccc2c1Cl	CHX counter 34, Shiga toxin inh 58, LASV entry inh inconclusive
CC(C)(C)c1ccc(/C=N/NC(=S)NC2CCCCC2)cc1	Shiga toxin inh 47, Marburg entry inh inconclusive, LASV entry inh inconclusive
S=c1[nH]nc(-c2ccc(Br)cc2)n1-c1ccc2c(c1)OCCO2	LASV entry inh inconclusive
CCN(CC)c1ccc2c(cc1=O)[C@@H](NC)CCc1cc(OC)c(OC)c(OC)c1-2	VACV mCherry inh inconclusive, Marburg entry inh 4µM, LASV entry inh 1.1µM
CC1(C)CC(=O)c2c(O)cc(OCC(=O)Nc3ccc(CCO)cc3)cc2O1	CHX counter 16 (no result: Marburg entry inh, LASV entry inh)
CN(Cc1ccccc1Cl)C(=O)c1cc2ccccc2o1	CHX counter 31, Shiga toxin inh 39, LASV entry inh inconclusive
CC1=C(C(=O)OCC2CCCO2)C(c2ccc(C)o2)C2=C(CC(c3ccc(F)cc3)CC2=O)N1 (stereo unspecified)	Marburg entry inh 10µM
O=C(NNS(=O)(=O)c1ccc(Br)cc1)c1cccs1	none
Cc1c2cnn(CC(=O)N3CCN(c4ccc(F)cc4)CC3)c(=O)c2c(C)n1Cc1ccccc1F	none (no result: CHX counter, Shiga toxin inh)
CC(C)OC(=O)c1c(N)sc2c1CCCC2	none (no result: CHX counter, Shiga toxin inh, VACV mCherry inh, Vaccinia Venus)
C#CCCCON=C1C[C@@H](O)[C@H](O)[C@H]2[C@@H]3C(=O)N(c4ccc(F)cc4F)C(=O)[C@@H]3CC[C@H]12	none (no result: CHX counter, Shiga toxin inh, VACV mCherry inh, Vaccinia Venus, LASV entry inh)
Cc1cccc(OCC2=NS(=O)(=O)c3ccccc3N2)c1	CHX counter 38, Shiga toxin inh 106 (no result: VACV mCherry inh, Vaccinia Venus)
CCOC(=O)c1ccc(-c2c(C)cc3oc(=O)cc(-c4ccccc4)c3c2C)cc1	CHX counter 32 (no result: Marburg entry inh, LASV entry inh)
COc1ccccc1N1CCN(/N=C/c2ccccc2C(=O)O)CC1	CHX counter 17, Shiga toxin inh 28 (no result: VACV mCherry inh, Vaccinia Venus, Marburg entry inh, LASV entry inh)
Clc1ccc(OC2CCN(Cc3nc(CC4CC4)no3)CC2)cc1	Marburg entry inh inconclusive, LASV entry inh inconclusive
COc1ccc(CNCC(O)(c2ccc(F)cc2)c2ccc(F)cc2)cc1OC	none (no result: VACV mCherry inh, Vaccinia Venus, Marburg entry inh, LASV entry inh)
S=C(NCCCCc1ccccc1)NCc1ccccc1	none (no result: VACV mCherry inh, Vaccinia Venus, Marburg entry inh, LASV entry inh)
O=C1N=C(N2CCCCC2)S/C1=C/C1=Cc2ccccc2OC1	CHX counter 37, Shiga toxin inh 76, Marburg entry inh inconclusive, LASV entry inh inconclusive
COc1ccc2nc(N(CCN(C)C)C(=O)c3ccc4ncsc4c3)sc2c1	none (no result: CHX counter, Shiga toxin inh, Marburg entry inh, LASV entry inh)
Cc1ccccc1N=C/C=C1/C=C(c2ccccc2)OC(C)(C)O1	Marburg entry inh inconclusive
CC1(C)S[C@@H]2[C@H](N3C(=O)C(c4ccccc4)NC3(C)C)C(=O)N2[C@H]1C(=O)O (stereo partly specified)	none (no result: CHX counter, Shiga toxin inh, Marburg entry inh, LASV entry inh)
COc1ccc(NC(=O)c2ccc3c(c2)c(C)c(C)n3Cc2ccc(F)cc2)c(OC)c1	none (no result: CHX counter, Shiga toxin inh, Marburg entry inh)
CC(=O)c1cccc(NC(=S)N2CCN(S(=O)(=O)c3ccccc3)CC2)c1	CHX counter 9.7, LASV entry inh inconclusive
